PubChem BioAssay (NCATS)
Records with an inconclusive call do not appear. The source made the active and inactive calls. Unless noted, calls follow the shape of the dose curve; as a rule, active = well fitted curve in either direction with a large enough effect (not every such curve was filed as active); inconclusive = small, poorly fitted or top-dose-only effect, or another doubt; inactive = flat fitted curve, though single readings scatter.

How the values were obtained:
[1] = biological target: Lysosomal acid glucosylceramidase (Homo sapiens) (UniProt P04062); experiment: Glucocerebrosidase-p2 (AID 348; in the data active = potency below about 10 µM; also: potency is read from the fitted curve at half-maximal effect); settings: purified GBA, blue fluorogenic substrate, 40 min
Lysosomal acid glucosylceramidase (Homo sapiens), sequence (P04062 whole entry, looked up): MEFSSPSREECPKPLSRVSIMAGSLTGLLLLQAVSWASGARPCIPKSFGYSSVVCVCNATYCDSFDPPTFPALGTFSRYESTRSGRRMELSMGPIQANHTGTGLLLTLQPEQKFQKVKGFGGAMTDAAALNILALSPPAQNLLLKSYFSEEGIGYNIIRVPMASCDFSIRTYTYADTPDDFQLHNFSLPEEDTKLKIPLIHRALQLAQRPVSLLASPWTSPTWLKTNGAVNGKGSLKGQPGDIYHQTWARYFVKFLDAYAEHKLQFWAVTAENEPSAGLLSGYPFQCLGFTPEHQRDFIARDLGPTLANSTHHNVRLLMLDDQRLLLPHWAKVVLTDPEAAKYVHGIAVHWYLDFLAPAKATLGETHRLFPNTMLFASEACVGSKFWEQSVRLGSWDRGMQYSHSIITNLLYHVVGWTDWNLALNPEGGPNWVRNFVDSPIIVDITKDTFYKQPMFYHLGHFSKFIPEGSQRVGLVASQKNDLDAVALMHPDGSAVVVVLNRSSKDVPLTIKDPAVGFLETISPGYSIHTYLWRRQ
Method in brief: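 Compounds titrated from 0.6 nM upwards against 0.2 nM enzyme in pH 5.9 citric acid/KH2PO4, taurocholate, tween-20; blue fluorogenic substrate 80 uM, 40 min room temperature, stopped and read Ex 365/Em 440 for AC50.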

[2] = AP1 Signaling Pathway (AID 357); settings: ME-180 AP-1-bla reporter, EGF-induced, beta-lactamase ratio, 5 h; at 7.69 µM (top of the series) unless noted; also: % is scaled to controls: 0 for no effect and ±100 for the full control effect
Method in brief: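 ME-180 cells with beta-lactamase reporter under AP-1 response element, stimulated with EC50 EGF; compounds tested in titration series, 5 h at 37 °C. CCF4 substrate added 2.5 h at room temperature; 460/530 nm emission ratio gave %activity and AC50.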

[3] = NFAT Signaling Pathway (AID 444); settings: Jurkat NFAT-bla M1, carbachol, beta-lactamase ratio, 5 h; at 7.69 µM (top of the series) unless noted;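 also: carbachol stimulus at about its EC50 of 1 µM final; % is scaled to controls: 0 for no effect and ±100 for the full control effect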
Method in brief: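 Jurkat cells carrying an NFAT-driven β-lactamase reporter and co-transfected muscarinic M1 receptor were treated with compound plus carbachol (1 uM final, an EC50 level) for 5 h at 37 °C. CCF4 loading followed for 1 h at RT; 460/530 nm ratio gave %activity.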

[4] = Stat Signaling Pathway (AID 446); settings: ME-180 SIE beta-lactamase reporter, IL-6 stimulated, 5 h; at 7.69 µM (top of the series) unless noted;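 also: ME-180 cervical cancer cells given 40 pM IL-6 alongside compound; SIE-controlled beta-lactamase reporter measured as 460/530 nm FRET emission ratio; % is scaled to controls: 0 for no effect and ±100 for the full control effect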
Method in brief: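 Reporter line: ME-180 cervical carcinoma, SIE-beta-lactamase. Treatment: compound with 40 pM IL-6, 5 hrs, 37 C, in low-serum OPTI-MEM with 10 mM HEPES pH 7.3. Detection: 460/530 nm fluorescence.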

[5] = biological target: Glucocorticoid receptor (Homo sapiens) (UniProt P04150); experiment: GR-EFC Redistribution (AID 451; calls by dose curve; also: potency is read from the fitted curve at half-maximal effect); settings: CHO-K1 GR-EFC translocation, beta-gal luminescence, 2 h
Glucocorticoid receptor (Homo sapiens), sequence (P04150 whole entry, looked up, the tested form may be a part): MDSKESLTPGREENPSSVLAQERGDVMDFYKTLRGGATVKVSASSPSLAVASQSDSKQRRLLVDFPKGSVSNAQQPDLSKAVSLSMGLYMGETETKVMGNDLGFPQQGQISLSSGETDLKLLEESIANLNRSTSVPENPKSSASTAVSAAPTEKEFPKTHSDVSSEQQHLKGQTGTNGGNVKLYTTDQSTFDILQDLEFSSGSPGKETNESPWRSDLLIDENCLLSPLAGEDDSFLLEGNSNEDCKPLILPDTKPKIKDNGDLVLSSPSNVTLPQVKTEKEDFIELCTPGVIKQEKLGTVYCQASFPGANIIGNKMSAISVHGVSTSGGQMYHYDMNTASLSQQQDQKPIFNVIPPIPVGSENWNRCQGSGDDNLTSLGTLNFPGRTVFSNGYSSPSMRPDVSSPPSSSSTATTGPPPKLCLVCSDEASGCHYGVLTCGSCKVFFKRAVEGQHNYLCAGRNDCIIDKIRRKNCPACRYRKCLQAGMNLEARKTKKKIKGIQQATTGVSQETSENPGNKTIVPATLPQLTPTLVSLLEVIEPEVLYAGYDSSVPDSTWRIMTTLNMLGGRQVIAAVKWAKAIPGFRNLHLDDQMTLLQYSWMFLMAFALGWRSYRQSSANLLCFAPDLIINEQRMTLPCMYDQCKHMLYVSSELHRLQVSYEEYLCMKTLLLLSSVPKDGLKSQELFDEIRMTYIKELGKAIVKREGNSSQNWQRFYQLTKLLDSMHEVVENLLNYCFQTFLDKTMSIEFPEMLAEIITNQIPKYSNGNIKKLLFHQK
Method in brief: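 CHO-K1 cells stably expressing nuclear-localized β-gal enzyme acceptor and GR fused C-terminally to the enzyme donor fragment; ligand-driven nuclear translocation restores β-gal by complementation. Compounds titrated up to 46 uM final, 2 h at 37 °C; luminescence read.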

[6] = biological target: Mitogen-activated protein kinase 10 (Mus musculus) (UniProt Q61831); experiment: JNK3 AlphaScreen Assay (AID 530); settings: JNK3 lysate, c-Jun phosphorylation; series mostly up to 57.1 µM;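 also: kinase came from lysate of stimulated human HepG2 cells; signal reports phosphorylation of biotinylated GST-cJun 1-79 at Ser73 with 10 µM ATP; % is scaled to controls: 0 for no effect and ±100 for the full control effect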
Method in brief: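 JNK3 came from HepG2 lysates pre-activated with IL-1beta and TNF-alpha and phosphorylated biotinylated GST-cJun (1-79) at 10 uM ATP, pH 7.6, room temperature. Compounds were titrated. AlphaScreen signal used anti-phospho-cJun (Ser73) antibody.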

[7] = biological target: 3',5'-cyclic-AMP phosphodiesterase 4B (Homo sapiens) (UniProt Q07343); experiment: qHTS Assay for Inhibitors of PDE-IV (AID 607; active = well fitted activation curve with a large enough effect in the main read-out, with a control signal flat, not every such curve was filed as active; also: % of control where 0% means no effect); settings: HEK293 ACTOne CNG channel cells, membrane potential fluorescence; series mostly up to 22.9 µM
3',5'-cyclic-AMP phosphodiesterase 4B (Homo sapiens), sequence (Q07343 whole entry, looked up): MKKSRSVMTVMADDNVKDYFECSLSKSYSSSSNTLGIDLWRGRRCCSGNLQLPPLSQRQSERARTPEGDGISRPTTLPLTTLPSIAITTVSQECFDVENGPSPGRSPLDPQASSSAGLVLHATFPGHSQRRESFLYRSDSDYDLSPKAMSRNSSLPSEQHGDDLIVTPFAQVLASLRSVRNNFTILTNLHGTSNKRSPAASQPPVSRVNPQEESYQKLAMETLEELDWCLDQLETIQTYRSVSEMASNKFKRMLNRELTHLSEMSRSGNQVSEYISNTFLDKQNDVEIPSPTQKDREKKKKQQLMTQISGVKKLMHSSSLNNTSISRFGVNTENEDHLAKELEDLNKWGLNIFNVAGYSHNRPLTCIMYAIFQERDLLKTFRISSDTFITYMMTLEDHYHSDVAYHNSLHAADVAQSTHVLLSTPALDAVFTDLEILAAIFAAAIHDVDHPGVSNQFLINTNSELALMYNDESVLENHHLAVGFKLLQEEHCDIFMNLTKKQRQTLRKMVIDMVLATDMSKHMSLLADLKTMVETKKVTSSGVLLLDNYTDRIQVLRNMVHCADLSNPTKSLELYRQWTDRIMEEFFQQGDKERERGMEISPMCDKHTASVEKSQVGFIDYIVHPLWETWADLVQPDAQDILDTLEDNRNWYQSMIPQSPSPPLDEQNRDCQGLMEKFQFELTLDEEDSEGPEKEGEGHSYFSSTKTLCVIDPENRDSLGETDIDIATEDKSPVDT
Method in brief: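 Cell-based read-out of cAMP via a modified cyclic nucleotide-gated channel and membrane potential dye (535/590 nm) in HEK293 cells expressing PDE4 endogenously. Compounds tested up to 22.9 uM final; 100 uM RO 20-1724 reference.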

[8] = biological target: Cytochrome P450 3A4 (Homo sapiens) (UniProt P08684); experiment: qHTS Assay for Activators of Cytochrome P450 3A4 (AID 885; active = well fitted curve in the direction sought with a large enough effect; an effect the other way counts as inactive or inconclusive; also: nearly all actives have a fitted effect of over 65% in size); settings: recombinant CYP3A4, Luciferin-PPXE luminescence, 60 min; series mostly up to 57.1 µM
Cytochrome P450 3A4 (Homo sapiens), sequence (P08684 whole entry, looked up): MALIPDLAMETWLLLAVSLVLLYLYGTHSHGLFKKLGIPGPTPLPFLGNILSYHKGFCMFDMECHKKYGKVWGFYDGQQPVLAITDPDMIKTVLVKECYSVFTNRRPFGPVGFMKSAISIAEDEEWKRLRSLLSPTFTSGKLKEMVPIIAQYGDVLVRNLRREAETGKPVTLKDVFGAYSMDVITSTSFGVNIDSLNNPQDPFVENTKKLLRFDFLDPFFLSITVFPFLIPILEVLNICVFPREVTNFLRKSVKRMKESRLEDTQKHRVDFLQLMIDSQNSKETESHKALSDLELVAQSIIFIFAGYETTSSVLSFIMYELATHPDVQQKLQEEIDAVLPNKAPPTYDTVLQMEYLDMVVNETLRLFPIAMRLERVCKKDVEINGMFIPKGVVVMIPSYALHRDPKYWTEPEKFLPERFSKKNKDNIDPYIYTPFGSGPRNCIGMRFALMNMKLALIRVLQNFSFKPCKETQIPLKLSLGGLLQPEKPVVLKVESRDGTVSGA
Method in brief: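 Signal was normalized against complete inhibition by 57 uM ketoconazole. The reaction used 20nM CYP3A4 with 25uM Luciferin-PPXE, 10-min compound preincubation and a 60-min NADPH-supported step at RT.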

[9] = Primary qHTS for small molecule stabilizers of the endoplasmic reticulum resident proteome: Secreted ER Calcium Modulated Protein (SERCaMP) assay (AID 1508630; active = well fitted curve in the direction sought with a large enough effect; an effect the other way counts as inactive or inconclusive; also: % is scaled to controls: 0 for no effect and ±100 for the full control effect); settings: SH-SY5Y GLuc-SERCaMP (Gaussia luciferase released on ER calcium loss) secretion, thapsigargin, luminescence; series mostly up to 38.4 µM
Method in brief: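 GLuc-SERCaMP-expressing SH-SY5Y cells, pretreated 16 h with compound, are challenged with thapsigargin to empty ER calcium stores; after 4 h, coelenterazine is added directly to the medium and luminescence is imaged.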

[10] = qHTS Assay for Identification of Small Molecule Agonists for Hypoxia Response Element Signaling Pathway (AID 914; active = well fitted activation curve with a large enough effect in the signal ratio, with a control signal flat, not every such curve was filed as active; the % refers to the signal ratio; also: % of control where 0% means no effect); settings: ME-180 (cervical carcinoma) HRE-bla reporter, beta-lactamase ratio, CoCl2, 17 h; activation: active compounds read high
Method in brief: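 qHTS titration; ME-180 HRE-bla cells; EC50 CoCl2 co-treatment, 17 h at 37 degrees Celsius; CCF4 dye, ex 405nm, em 460nm and 530nm; %Activity from ratio; AC50.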

[11] = biological target: Glucocorticoid receptor (Homo sapiens) (UniProt P04150); experiment: GR-GFP Redistribution (AID 450;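 active = compounds whose dose series gives a full or clear partial fitted curve of increased nuclear translocation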; also: potency is read from the fitted curve at half-maximal effect); settings: U2OS GR-GFP nuclear translocation, laser cytometry, 2 h
[12] = biological target: Cytochrome P450 3A4 (Homo sapiens) (UniProt P08684); experiment: qHTS Assay for Inhibitors and Substrates of Cytochrome P450 3A4 (AID 884; active = well fitted curve in the direction sought with a large enough effect; an effect the other way counts as inactive or inconclusive; also: % is scaled to controls: 0 for no effect and ±100 for the full control effect; nearly all actives have a fitted effect of over 50% in size); settings: recombinant CYP3A4, Luciferin-PPXE luminescence; series mostly up to 57.1 µM
Method in brief: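 20 nM human CYP3A4 with 25 uM Luciferin-PPXE (at KM) in 200 mM KPO4, preincubated 10 min with compound; NADPH regeneration started a 60 min RT reaction. Luciferin detected by luminescence, normalized to 57 uM ketoconazole as full inhibition.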

O=C(c1ccncc1)N1CCC[C@@]2(CCN(Cc3ccccc3)C2)C1
inactive: Potency [1] > 11.4 µM | activity change, negative = inhibition [2] 1% | activity change, negative = inhibition [3] -11.7% | activity, negative = inhibition [4] 7.78% | Potency [5] > 46 µM | Potency [6] | Potency [7] | Potency [8] | outcome [9]

COC(=O)N1CCC2(CCCN(c3ncccn3)C2)CC1
inactive: Potency [1] > 11.4 µM | activity change, negative = inhibition [2] -15% | activity change, negative = inhibition [3] 6.41% | activity, negative = inhibition [4] 1.72% | Potency [5] > 46 µM | Potency [6] | Potency [7] | activation [10] 12.6% | outcome [9]

O=C(c1cnccn1)N1CCC2(CCCN(c3ccncc3)C2)CC1
inactive: Potency [1] > 11.4 µM | activity change, negative = inhibition [2] -3.01% | activity, negative = inhibition [4] -6.12% | Potency [5] > 46 µM | Potency [6] | Potency [7] | outcome [9]

N#Cc1ccc(CN2CCC3(CC2)CCN(C(=O)c2cnccn2)CC3)cc1
inactive: Potency [1] > 11.4 µM | activity change, negative = inhibition [2] 4.06% | activity, negative = inhibition [4] -7.54% | Potency [5] > 46 µM | Potency [6] | Potency [7] | outcome [9]

N#Cc1cccc(NC(=O)N2CCCC3(CCN(C(=O)c4ccncc4)CC3)C2)c1
inactive: Potency [1] > 11.4 µM | activity change, negative = inhibition [2] -9.49% | activity, negative = inhibition [4] 1.51% | Potency [5] > 46 µM | Potency [6] | Potency [7] | outcome [9]

COCC(=O)N1CCC2(CCCN(c3ccccn3)C2)CC1
inactive: Potency [1] > 11.4 µM | activity change, negative = inhibition [2] 0.674% | activity change, negative = inhibition [3] -15.3% | activity, negative = inhibition [4] 11.7% | Potency [6] | Potency [7] | outcome [9]

O=C(Nc1ccccc1)N1CCCC2(CCN(C(=O)c3cccc(F)c3)CC2)C1
inactive: Potency [1] > 11.4 µM | activity change, negative = inhibition [2] -6.89% | activity, negative = inhibition [4] -6.85% | Potency [5] > 46 µM | Potency [6] | outcome [9]

CS(=O)(=O)N1CCC[C@@]2(CCN(C(=O)Nc3cccc(C#N)c3)C2)C1
inactive: Potency [1] > 11.4 µM | activity change, negative = inhibition [2] -2.32% | activity change, negative = inhibition [3] 9.12% | activity, negative = inhibition [4] 1.86% | Potency [5] > 46 µM | Potency [6] | Potency [7] | Potency [8] | outcome [9]

O=c1c(-c2ccccc2)nc2cncnc2n1Cc1ccc(F)cc1
inactive: Potency [1] > 11.4 µM | activity change, negative = inhibition [2] -20% | activity, negative = inhibition [4] -6.53% | Potency [11] > 9.22 µM | Potency [5] > 46 µM | Potency [6] | outcome [9]

N#Cc1cccc(NC(=O)N2CC3(CCN(C(=O)c4cnccn4)CC3)C2)c1
inactive: Potency [1] > 11.4 µM | activity change, negative = inhibition [2] -10.3% | activity change, negative = inhibition [3] 14.6% | Potency [5] > 46 µM | Potency [6] | Potency [7] | Potency [12] | outcome [9]

Cn1cccc1C(=O)N1CCC2(CCCN(C(=O)Nc3cccc(C#N)c3)C2)CC1
inactive: Potency [1] > 11.4 µM | activity change, negative = inhibition [2] -6.91% | activity, negative = inhibition [4] -16.1% | Potency [5] > 46 µM | Potency [6] | Potency [7] | outcome [9]

COc1ccc(NC(=O)N2CC[C@@]3(CCCN(C(=O)c4cccc(F)c4)C3)C2)cc1
inactive: Potency [1] > 11.4 µM | activity change, negative = inhibition [2] -11.4% | activity change, negative = inhibition [3] 6.04% | activity, negative = inhibition [4] -0.331% | Potency [5] > 46 µM | Potency [6] | Potency [7] | Potency [8] | outcome [9]

O=c1c(CCc2ccccc2)nc2cnc(Nc3ccccc3)nc2n1Cc1cccs1
inactive: Potency [1] > 11.4 µM | activity change, negative = inhibition [2] -26.7% | activity, negative = inhibition [4] -23.5% | Potency [11] > 9.22 µM | Potency [5] > 46 µM | Potency [6] | Potency [7] | outcome [9]
